Measured values published in PubChem BioAssay AID1851 (National Center for Advancing Translational Sciences (NCATS), 2009).
Several values for one entry are separate records, joined by “and”; a condition that tells them apart may be missing. Identical values can stand only once. The whole screen tested about 16,000 compounds, of which about 5,800 (36%) were called active. Another 23% or so got no clear call; they are omitted. The call rests on the fitted dose curve; in most records, active means well fitted curve in the direction sought with a large enough effect; inconclusive means small, poorly fitted or top-dose-only effect, or effect the other way; inactive means no such curve, though single readings can be large or run the other way. The list shows a part of the results.

biological target: Cytochrome P450 2C19 (Homo sapiens) (UniProt P33261); assay: Cytochrome panel assay with activity outcomes; conditions: recombinant CYP, pro-luciferin dealkylation, luminescence, p450-cyp2c19; series mostly up to 57.1 µM; activity, negative = inhibition: at the top concentration
Sequence (P33261 whole entry, looked up): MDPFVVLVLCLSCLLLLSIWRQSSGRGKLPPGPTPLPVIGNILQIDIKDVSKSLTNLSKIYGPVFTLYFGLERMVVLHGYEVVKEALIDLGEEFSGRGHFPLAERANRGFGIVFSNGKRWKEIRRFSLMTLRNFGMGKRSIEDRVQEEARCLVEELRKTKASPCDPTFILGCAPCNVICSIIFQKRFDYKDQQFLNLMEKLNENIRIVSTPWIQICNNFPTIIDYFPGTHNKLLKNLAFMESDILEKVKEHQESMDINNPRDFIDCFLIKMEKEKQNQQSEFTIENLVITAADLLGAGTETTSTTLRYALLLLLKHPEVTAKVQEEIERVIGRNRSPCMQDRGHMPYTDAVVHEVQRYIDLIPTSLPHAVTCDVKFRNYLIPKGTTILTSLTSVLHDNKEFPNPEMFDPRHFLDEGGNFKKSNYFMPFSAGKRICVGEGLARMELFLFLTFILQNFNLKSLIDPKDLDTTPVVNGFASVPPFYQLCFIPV
On the % scale 0 is the no-effect control and ±100 the full control effect.

Row | Structure (SMILES) | AC50 | activity, negative = inhibition
1 | CCOC(=O)c1c(NC(=O)CSc2nnnn2C)sc(C)c1C | 10 µM (active) | –
2 | CS(=O)(=O)Nc1cccc(-c2ccc3ncnc(NCc4cccnc4)c3c2)c1 | 0.0501 µM (active) | –
3 | COc1cccc(-c2cc(NCCc3c[nH]c4ccc(OC)cc34)ncn2)c1 | 0.501 µM (active) | –
4 | Cn1c(=O)c(-c2ccc(Cl)cc2)nc2cnc(OCc3ccccc3)nc21 | inactive | –
5 | COC(=O)N[C@H](c1ccccc1)[C@@]1(C)C[C@@H]1[C@@H](C)C(=O)Nc1ccc2ccccc2c1 | 3.16 µM (active) | –
6 | Cc1ccc(-c2cnc(NC(=O)CCC(=O)N3CCCCC3)n2C)cc1 | – | -26.8% (inactive)
7 | C=CCn1c(Cc2ccc(OC)cc2)nnc1SCC(=O)c1cccc([N+](=O)[O-])c1 | 14.1 µM (active) | –
8 | CC(C)NC(=O)N1CCCC2(CCN(S(=O)(=O)c3ccccc3)CC2)C1 | – | -25% (inactive)
9 | CCCCSC(=S)N(C)C1CCS(=O)(=O)C1 (centres undefined) | 3.98 µM (active) | –
10 | C=CCSc1ccsc1C(=O)O | – | -21.7% (inactive)
11 | Clc1ccc2[nH]cc(-c3nnnn3-c3ccccc3)c2c1 | 1.12 µM (active) | –
12 | CCN(c1ccccc1)c1cc(NC)[n+](C)c(C)n1 | – | -3.33% (inactive)
13 | O=C(COc1cccc(NC(=O)c2cccc([N+](=O)[O-])c2)c1)c1ccc(Br)cc1 | 1.26 µM (active) | –
14 | OCCn1cnc2c(SCc3ccccc3)ncnc21 | – | 12.6% [at 11.4 µM] (inactive)
15 | O=C(Nc1cccc(-c2cn3cccnc3n2)c1)c1ccco1 | – | -20.9% (inactive)
16 | O=C1Cc2c([nH]c3ccc(Br)cc23)-c2ccccc2N1 | – | -35.7% (inactive)
17 | Cc1cnn(-c2cc(N/N=C/c3ccccc3F)ncn2)c1 | inactive | –
18 | C[C@@H](c1ccccc1)N1C(=O)[C@@H]2[C@H]3C(=CC[C@H]2C1=O)C(=O)[C@H]1O[C@H]1[C@H]3O | – | 18.8% [at 11.4 µM] (inactive)
19 | COc1ccc(COc2ccsc2C(=O)Nc2ccc(Cl)c(Cl)c2)cc1 | 7.94 µM (active) | –
20 | Cc1nc2cnc(N3CCNCC3)nc2n(-c2ccccc2)c1=O | – | -9.27% (inactive)
21 | O=C1C2=C(Nc3cc([N+](=O)[O-])ccc3N2)O[C@@H]1c1ccc([C@H]2OC3=C(Nc4ccc([N+](=O)[O-])cc4N3)C2=O)cc1 | – | -18.1% [at 11.4 µM] (inactive)
22 | Cc1ccccc1/C=C1\OC(=O)c2ccccc21 | 7.94 µM (active) | –
23 | Cc1cc(Oc2ccccc2)nc(-c2ccccc2)n1 | 11.2 µM (active) | –
24 | COc1ccc(NC(=O)c2ccc(COc3ccccc3)o2)cc1 | 5.62 µM (active) | –

Row | Structure (SMILES) | AC50 | activity, negative = inhibition
25 | Cc1cccc(C)c1NC(=O)C(c1ccc(Cl)cc1Cl)N1CCCCC1 (centres undefined) | 15.8 µM (active) | –
26 | COC(=O)c1cc(C(=O)c2cccc(Cl)c2Cl)cn1C | 1.26 µM (active) | –
27 | COc1ncc2ncc(=O)n(C)c2n1 | – | 4.02% (inactive)
28 | CC(C)CN1CCCC2(CCN(C(=O)c3cccc(F)c3)CC2)C1 | – | -33.2% (inactive)
29 | Cc1nnc(C)n1/N=C/c1ccc(-c2ccccc2)cc1 | – | -11.6% (inactive)
30 | O=C(CN(Cc1ccccc1)S(=O)(=O)c1ccc2c(c1)OCCO2)N/N=C/c1ccc(F)cc1 | 3.98 µM (active) | –
31 | Cc1cnc(CNc2ccnc(-c3cccc(NS(C)(=O)=O)c3)n2)cn1 | – | -3.15% (inactive)
32 | Nc1ccc(S(=O)(=O)Nc2nccs2)cc1 | – | 7.08% [at 25.6 µM] (inactive)
33 | O=C(OCCNC(=O)c1ccc2ccccc2n1)c1ccc(F)cc1 | 7.94 µM (active) | –
34 | CCc1ccc2c(c1)c(N=NC1=NC(=O)CS1)c(O)n2CC | – | -18.3% (inactive)
35 | COc1ccc(CNc2ncnc3ccc(-c4ccoc4)cc23)c(OC)c1 | 7.94 µM (active) | –
36 | CC(CCc1ccccc1)NC(=O)C(=O)NCCO (centres undefined) | 31.6 µM (active) | –
37 | CCOC(=O)N1CCC(NC(=O)CSCc2cnn(-c3ccccc3)c2-n2cccc2)CC1 | 5.01 µM (active) | –
38 | COCCNc1nc(-c2ccccc2OC)nc2ccccc12 | – | -35% (inactive)
39 | OCCCSCCO | – | 18.7% [at 11.4 µM] (inactive)
40 | COc1cccc(Cn2c(=O)c(-c3cn(C)c4ccccc34)nc3cncnc32)c1 | – | -42.6% (inactive)
41 | CC(Sc1nc(-c2ccccc2)cc(C(F)(F)F)n1)C(=O)N1CCCCC1 (centres undefined) | 10 µM (active) | –
42 | COc1cc(NC(=O)c2ccccc2Cl)ccc1NC(=O)c1ccco1 | 8.91 µM (active) | –
43 | Cn1c(=O)c(-c2cccs2)nc2cnc(N3CCNCC3)nc21 | – | -20.8% (inactive)
44 | Cc1c(S(=O)(=O)O)ccc(N=Nc2c(O)c(C(=O)O)cc3ccccc23)c1Cl | – | 14.5% [at 11.4 µM] (inactive)
45 | C/C(=N/NS(=O)(=O)c1ccc(C)cc1)c1cccc(NC(=O)c2cccc(Cl)c2)c1 | 2 µM (active) | –
46 | CCOc1ccc(N(CCC#N)S(=O)(=O)c2ccc(OC)cc2)cc1 | 3.55 µM (active) | –
47 | O=C(c1ccccc1)c1cc(F)c(N2CCOCC2)cc1Cl | 0.708 µM (active) | –
48 | COc1ccc(-c2ccc3c(n2)CCCN3C[C@H](O)CN2CCCc3nc(-c4ccc(Br)cc4)ccc32)cc1 | – | 0.393% [at 11.4 µM] (inactive) and -39.5% [at 11.4 µM] (inactive)

Row | Structure (SMILES) | AC50 | activity, negative = inhibition
49 | Cc1noc(N)c1C(=O)Nc1ccc(F)cc1 | – | -25.6% (inactive)
50 | Fc1ccc2nc(Nc3nc4c(s3)CCCC4)sc2c1 | 17.8 µM (active) | –
51 | c1cc(-c2sc(-c3ccncc3)c(-c3ccncc3)c2-c2ccncc2)ccn1 | 1.58 µM (active) | –
52 | CC(C)=CCC/C(C)=C/CO/N=C1/C[C@@H](O)[C@@H](O)[C@@H]2[C@@H]3C(=O)N(Cc4ccc5c(c4)OCO5)C(=O)[C@H]3CC[C@H]12 | – | -41.4% [at 11.4 µM] (inactive)
53 | CC(=O)OC[C@@H]1O[C@@H](O/N=C2/C[C@@H](O)[C@@H](O)[C@@H]3[C@H]4C(=O)N(c5ccc(F)cc5F)C(=O)[C@@H]4CC[C@@H]23)[C@H](OC(C)=O)[C@H](OC(C)=O)[C@@H]1OC(C)=O | – | 51.5% [at 11.4 µM] (inactive)
54 | COc1ccc(-n2c(=O)c(C)nc3cnc(Nc4ccccc4)nc32)cc1 | – | -35.7% (inactive)
55 | COC(Cc1nnc(SC)n1-c1ccccc1)OC | – | -17% (inactive)
56 | C[N+]1(CCOc2ccc([N+](=O)[O-])cc2)CCOCC1 | – | -11.9% (inactive)
57 | CCOC(=O)c1oc2nc(CC(C)C)c3c(c2c1N)CCC3 | 11.2 µM (active) | –
58 | N[C@H](Cn1ccc(=O)n(Cc2ccccc2C(=O)O)c1=O)C(=O)O | – | -24.5% (inactive)
59 | O=C(c1ccco1)N1CCC2(CCN(Cc3nccs3)CC2)CC1 | – | -1.61% (inactive)
60 | O=C(N/N=C/C1CCCCC1)c1ccccn1 | – | -9.73% (inactive)
61 | Clc1ccccc1-c1nc(-n2ccnc2)c2ccccc2n1 | 7.94 µM (active) | –
62 | BrC(c1cccc2ccccc12)c1cccc2ccccc12 | 1.26 µM (active) | –
63 | Cc1ccc2c(c1)N(CC(=O)NC1CCC(C)CC1)C(=O)CO2 (centres undefined) | 2.82 µM (active) | –
64 | CCc1cc2c(nc1CC)CCN(CC/C(C)=N/O[C@@H]1O[C@H](COC(C)=O)[C@H](OC(C)=O)[C@H](OC(C)=O)[C@H]1OC(C)=O)C2 | – | 6.45% [at 11.4 µM] (inactive)
65 | COc1cccc(-c2nc(NCc3ccccc3)c3ccccc3n2)c1 | 3.98 µM (active) | –
66 | C=CCSc1nnc(NC(=O)COc2ccc3ccccc3c2)s1 | 2.24 µM (active) | –
67 | C[C@H](N)CCCC(C)(C)O | – | 19.9% [at 25.6 µM] (inactive)
68 | COC(=O)[C@@H]1C[C@H]1[C@@H](NC(=O)c1cccnc1)c1ccccc1 | – | -22.1% (inactive)
69 | COc1ccc(NC(=O)N2CC3(CCN(C(=O)c4cccn4C)CC3)C2)cc1 | – | 2.63% (inactive)
70 | COc1cccc(N2C(=O)C(CC(=O)Nc3ccccc3)N(C3CCCCC3)C2=O)c1 (centres undefined) | 4.47 µM (active) | –
71 | CC1CCCC(C)N1C(=O)c1ccccc1Nc1ccc(SC(F)F)cc1 (centres undefined) | 1.12 µM (active) | –
72 | Cc1[nH]nc(-c2ccc(OCc3cnn(-c4ccccc4)c3)cc2O)c1Oc1ccccc1F | 1.78 µM (active) | –

Row | Structure (SMILES) | AC50 | activity, negative = inhibition
73 | Cc1noc(C)c1-c1ccc2ncnc(NC3CCNCC3)c2c1 | 15.8 µM (active) | –
74 | Cc1oc(-c2ccccc2Cl)nc1CSCC(=O)NC1CC1 | 14.1 µM (active) | –
75 | COc1ccccc1CNc1ncnc2ccc(-c3ccccc3CN(C)C)cc12 | – | -41.1% (inactive)
76 | Cc1nc(SCC(=O)c2ccc(Cl)s2)c2oc3ccccc3c2n1 | 0.178 µM (active) | –
77 | CC(NC(=O)CCSc1nc(-c2ccco2)cc(C(F)(F)F)n1)c1ccccc1 (centres undefined) | 1.41 µM (active) | –
78 | COCC(=O)N(C)c1nnc(-c2ccc([N+](=O)[O-])cc2)s1 | – | -87.4% (inactive)
79 | O=C(Nc1cccc(NC(=O)c2ccccc2[N+](=O)[O-])n1)c1ccccc1[N+](=O)[O-] | 8.91 µM (active) | –
80 | Cc1ccc(CCN2CC(C(=O)NCCCN(C)Cc3ccccc3)CC2=O)cc1 (centres undefined) | – | 7.47% (inactive)
81 | Cc1ccc(CNC(=O)C2CCCN2C(=O)NCc2ccccc2)cc1 (centres undefined) | 10 µM (active) | –
82 | CCOC(=O)c1[nH]c2ccc(OC)cc2c1NC(=O)c1ccc2c(c1)OCO2 | 7.08 µM (active) | –
83 | Cc1cccc(NC(=O)Cn2c(=O)oc3ccccc32)c1 | 3.16 µM (active) | –
84 | O=C(Cc1ccc(Cl)cc1)Nc1cccc(-c2nnc(-c3ccco3)o2)c1 | 0.0158 µM (active) | –
85 | Cc1ccnc(NS(=O)(=O)c2ccc(N=[N+]=[N-])cc2)n1 | – | 39.6% [at 11.4 µM] (inactive)
86 | COCCN(C(=O)C(C)C)c1nnc(-c2ccc(C)cc2)s1 | 7.94 µM (active) | –
87 | CO[C@@H]1COC(=O)[C@H]2CCCN2C(=O)[C@@H](C)COC(=O)C/C=C\[C@H]1C | – | 91.7% [at 11.4 µM] (inactive)
88 | Cc1cccc(C)c1-n1c(SCC(=O)NCc2ccco2)nc2ccccc2c1=O | 4.47 µM (active) | –
89 | C[C@@](N)(C(=O)O)c1ccc(P(=O)(O)O)cc1 | – | 13.2% (inactive)
90 | CC(C)CN(CC(C)C)C1=N/C(=C\c2ccco2)C(=O)N1c1ccccc1 | 2.82 µM (active) | –
91 | COc1ccc(OC)c(C2C(C(=O)Nc3nc4ccccc4s3)=C(C)NC3=C2C(=O)CCC3)c1 (centres undefined) | 0.891 µM (active) | –
92 | Cc1ccc(C)c(Nc2nc3nonc3nc2N2CCOCC2)c1 | 25.1 µM (active) | –
93 | CN(C)c1ncc2ncc(=O)n(Cc3ccc(F)cc3)c2n1 | 3.16 µM (active) | –
94 | CCc1nn(C)c(-c2n[nH]c(=S)n2N)c1Cl | – | -20.1% (inactive)
